What is called cell viability is a per cent measure of how many cells are alive, often set against a control.

Each structure is given as a SMILES string.

This assay concerns HFF. Put plainly: cell viability relative to DMSO control; higher = less cytotoxic. As to conditions: 1 µM; 72 h. The method, then:
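Single-dose cytotoxicity screen of the MMV Pandemic Response Box at 1 uM on human foreskin fibroblasts (HFF), 72 h at 37 C. Viability measured by MTT (OD 550 nm) and normalised to the DMSO control (% survival).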
`Cc1c(F)cccc1NC(=O)Nc1ccc(Cl)c(S(=O)(=O)[C@H]2CCCNC2)c1O` gave a cell viability of 60.8%.
With `Nc1nc(O)c(Br)c(-c2cccc(Cl)c2)n1` the figure was 61.7%.
With `COc1ccccc1NC(=O)c1ccccc1Sc1ccc([N+](=O)[O-])cc1` the figure was 55.7%; with `O=S(=O)(Nc1ccc(O)cc1)c1cccc2cccnc12`, 66.5%; with `CSC[C@H]1CN(Cc2c[nH]c3c(N)ncnc23)C[C@@H]1O`, 61.5%.
`CC(=O)N[C@H](C)C(=O)N[C@H](Cc1ccccc1)C(=O)O` had a cell viability of 61.1%.
With `CCOc1ccc(C(=O)NCCc2ccccc2)cc1` the figure was 63.9%.
With `O=C(Nc1ccc(Cl)c(C(F)(F)F)c1)C(CCCl)C(=O)Nc1ccc(Cl)c(C(F)(F)F)c1` the figure was 79%.
To `CCc1nc2ccc(Cl)cn2c1C(=O)NCc1ccc(N2CCC(c3ccc(OC(F)(F)F)cc3)CC2)cc1` belongs 63.2%.
`OC(Cn1cncn1)(Cn1cncn1)c1ccc(F)cc1F` returned a cell viability of 66.7%.
With `Cc1c(OCC(F)(F)F)ccnc1C[S+]([O-])c1nc2ccccc2[nH]1` (configuration not stated) the figure was 66.4%.
With `CC1CCc2c(N3CCC(O)CC3)c(F)cc3c(=O)c(C(=O)O)cn1c23` (configuration not stated) the figure was 59.7%; with `CC1=C(/C=C/C(C)=C/C=C/C(C)=C/C(=O)Nc2ccc(O)cc2)C(C)(C)CCC1`, 70.8%.
With `O=c1[nH]cnc2c1ncn2[C@H]1CC[C@@H](CO)O1` the figure was 72.2%; with `C=C(C)n1c(=O)n(Cc2ccccc2C)c2ccccc21`, 63%; with `O=C(Nc1ncc(Cc2cccc3ccccc23)s1)C1CCCCC1`, 58.6%.
`CN(C)c1[nH]c(=O)ncc1F` gave a cell viability of 72%.
As for `Nc1nc(O)c2ncn([C@@H]3O[C@H](CO)[C@@H](O)[C@H]3F)c2n1`, the cell viability came out at 68.9%.
With `Cc1cc(O)c2c(c1)C(=O)c1c(I)c(O)c(I)c(O)c1C2=O` the figure was 71.9%; with `CCc1nc2ccccn2c1C(=O)NCc1ccccc1`, 66.8%.
`Nc1nnc(-c2ccc(Cl)cc2)s1` registered a cell viability of 62.7%.
With `NC(=O)c1cnccn1` the figure was 68.1%; with `O=S(=O)(NCB(O)O)c1ccc(-c2nnn[nH]2)cc1C(F)(F)F`, 70.9%; with `N#C/C(=C1/SC[C@H](c2ccc(Cl)cc2Cl)S1)n1ccnc1`, 74.7%.
`NC(=O)c1cnc2ccc(S(=O)(=O)c3ccccc3)cc2c1Nc1ccc(O)cc1` gave a cell viability of 59.5%.
To `CCc1ccc(C2CC(C(F)(F)F)n3ncc(C(=O)NCc4ccc(OC)cc4)c3N2)cc1` (configuration not stated) belongs 76.2%; to `CCCCCOc1ccc(/C=C2\Oc3c(ccc(O)c3O)C2=O)c(O)c1`, 69.6%.
For `COc1ccc2c(c1)cc(CNC(=O)c1cc3ccccc3o1)n2CC(=O)O`, the cell viability came to 62.5%.
The compound `Cn1cncc1[C@@](N)(c1ccc(Cl)cc1)c1ccc2c(c1)c(-c1cccc(Cl)c1)cc(=O)n2C` came in with a cell viability of 61.1%.
To `COc1ccc(C(C)(C)C)cc1NC(=O)C(=O)c1ccc(OCCN2CCOCC2)c2ccccc12` belongs 69.1%; to `O=C(NCc1ncc(C(F)(F)F)cc1Cl)c1c(Cl)cccc1Cl`, 74.8%.
With `CCCCCCCc1[nH]c2ccccc2c(=O)c1O` the figure was 62%; with `O=C(c1cc(O)nc2ccccc12)N1CCN(c2ccccc2)CC1`, 67%.
`N=C(N)NCCCCC(=O)Nc1cc(C(F)(F)F)cc(NC(=O)c2cc(C(=O)Nc3cc(C(F)(F)F)cc(NC(=O)CCCCNC(=N)N)c3O[C@@H]3CCNC3)ncn2)c1O[C@@H]1CCNC1` displayed a cell viability of 57.6%.
With `Fc1ccc2c(/C=C/c3nnn[nH]3)c[nH]c2c1` the figure was 71.2%; with `O=c1cc(NCCCN[C@@H]2CCOc3c(Br)cc(Br)cc32)[nH]c2ccsc12`, 79.4%.
To `O=C1NC(=O)C(Br)=C1Br` belongs 63.1%.

These data come from the supplement of paper PMC10941209.
